Compound activity: PubChem, Broad Institute
PGC1a acetyl inh – inhibitors of PGC1a acetylation signal, primary screen, cell-based, U2OS, AlphaScreen, inhibitor mode; AlphaScreen anti-acetyl-lysine; with virally co-expressed GCN5 acetyltransferase; inhibition, % at 15.6 µM; 0.17% of 350,000 active; AID 651687, 2012;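 active = every replicate shows inhibition of at least 40%; inconclusive = mean inhibition at least 40% but some replicate below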;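 note: 0% = neutral control wells and 100% = positive control wells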
INS-1E GSIS act – GLuc luminescence reporter in INS-1E cells, primary screen for activators of glucose-dependent secretion of insulin; 0.61% of 370,000 active; activation, % at 16.6 µM; INS-1E GLuc reporter insulin secretion, 2-3 h; AID 743287, 2014;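 active = lowest replicate activation of at least 40%, so every replicate reaches that level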;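 note: 0% = median of neutral control wells and 100% = median of IBMX positive control wells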
HIV Env fusion – inhibitors of HIV-1 Env-driven cell-cell fusion, primary screen, HeLa-JRFL effector, CEM21 target cells, luciferase. inhibition, % at 12.3 µM. 1.1% of 360,000 active;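 active = mean replicate inhibition score of at least 50 and every replicate individually at or above 50; inconclusive = only one of the two criteria met; inactive = mean below 50 and not all replicates reaching 50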;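 note: 0% = plate neutral controls and 100% = maraviroc near 300 nM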
AF4-AF9 inh – inhibitors of AF4 peptide binding to AF9, primary screen, biochemical, AlphaScreen, biotin-AF4 peptide, FLAG-AF9, single point; inhibition, % at 10 µM; 0.47% of 350,000 active; AID 651704, 2012;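 active = every replicate reaching a set inhibition limit, whatever the replicate mean, cut at about 25% in these data; inconclusive = mean inhibition reaches that limit but some replicates miss it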;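 note: 0% = plate neutral control median and 100% = total signal loss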
NSD2 inh – NSD2 histone methyltransferase inhibitors, primary screen, biochemical, AlphaScreen, single concentration, set 2. Histone-lysine N-methyltransferase NSD2 (Homo sapiens), O96028. NSD2 peptide methylation, 120 min. inhibition, % at 12.5 µM. 0.54% of 310,000 active. AID 743445, 2014; in the data active = inhibition above about 50%
AlphaScreen intf – AlphaScreen signal interference counter-screen, dose response, artefact control, biochemical, cherry-picked samples, luminescence. 45% of 530 active. AC50, µM (highest dose often 12 µM), inactives show top-dose activity change, negative = inhibition. shares compounds with AF4-AF9 inh; cut-off not given, nearly all actives have AC50 up to about 14 µM
An asterisk follows results filed as active; i = inactive; ? = inconclusive; nt = no result given; ! = not confirmed by another sample; [ ] = dose if it differs, or a comment. In the library only some 2.1% were active in any assay of this set; here they are far more common.

SMILES	PGC1a acetyl inh	INS-1E GSIS act	HIV Env fusion	AF4-AF9 inh	NSD2 inh	AlphaScreen intf
COc1cc2c(cc1OC)C(c1ccc(-c3ccccc3Cl)o1)=NCC2	16	-35	nt	19	2	nt
CCOc1ccc(NC(=O)c2ccc(N3CC4CC(C3)c3cccc(=O)n3C4)c(N)c2)cc1 (centres undefined)	2	-2	3	2	-4	nt
COC(=O)c1ccc2nc(C)cc(Nc3ccc(N(C)C)cc3)c2c1	-9	2	-78	32*	nt	-14%
CO[C@H]1CN(C)C(=O)c2ccc(NC(=O)c3ccc4c(c3)OCO4)cc2OC[C@H](C)N(CCC(F)(F)F)C[C@@H]1C	-10	-21	35[16.7 µM]	-18	nt	nt
COc1cc(OC)c2c(-c3ccccc3)cc(=O)oc2c1C(CCN1CCCC1)c1ccc2c(c1)OCO2 (centres undefined)	nt	-29	-42	29*	nt	-27%
COc1ccc(C2CC(=O)Oc3c(C(CCN4CCCC(C)C4)c4ccc(N(C)C)cc4)c(OC)cc(OC)c32)cc1 (centres undefined)	-2	nt	5	44*	nt	1.8µM*
CN(C)c1ccnc2c[cH-]cc12.[Fe].c1ccc(-[c-]2[c-](-c3ccccc3)[c-](-c3ccccc3)[c-](-c3ccccc3)[c-]2-c2ccccc2)cc1 (centres undefined)	1	nt	57*	29*!	nt	-13%
OC(c1ccccc1)(c1ccccc1)C1CCN(CCCOc2ccc(Cl)cc2)CC1	nt	nt	nt	nt	0	nt
Cc1ccc2c(c1)c1c(n2CC(O)CN2CCCCCC2)CCCC1 (centres undefined)	nt	-20	7	35*	23	-7%
COc1ccccc1N1CCN(/N=C/c2cccc(Cl)c2)CC1	nt	-10	-29	27*	4	-26%
CC(=O)Nc1ccc(N/C=C(\C#N)S(=O)(=O)c2ccc(Cl)cc2)cc1	nt	4	0	-6	-1	nt
COc1cccc(CNCCc2c[nH]c3ccccc23)c1OCc1ccccc1	nt	-27	nt	27*	21	-40%
COc1cc(/C=N/N=C(N)N)ccc1OCc1ccc(Cl)cc1	nt	-20	-27	27*	14	-26%
O=C(c1ccc(F)cc1)N1C[C@@H]2[C@H](c3ccccc31)[C@H](CO)N2C(=O)c1ccc(F)cc1	4	6	nt	-2	nt	nt
COc1ccccc1Nc1c2c(nc3ccc(N)cc13)CCCC2	-9	65*	11	61*	13	-21%
COc1ccc(S(=O)(=O)N2CCCCN3[C@@H](CO)[C@@H](c4ccc(C5=CCCCC5)cc4)[C@@H]3C2)cc1	-57	nt	nt	3	nt	nt
CO[C@H]1CN(C)C(=O)c2cc(NC(=O)c3ccc4c(c3)OCO4)ccc2OC[C@@H](C)N(CC2CC2)C[C@@H]1C	1	-10	2[16.7 µM]	-3	nt	nt
CCOC(=O)N1CCN(C(=O)COc2cccc3c2CCN(CC)C3=O)CC1	0	6	16	1	-3	nt
Cc1cc(=O)n(CCCO)c(O)c1C#N	7	nt	nt	nt	0	nt
C[C@@H]1CN([C@@H](C)CO)C(=O)c2cc(NS(=O)(=O)c3cn(C)cn3)ccc2O[C@@H]1CN(C)Cc1ccncc1	7	16	nt	-5	nt	nt
NC(N)=NCCCS(=O)(=O)Nc1ccc(Nc2c3ccccc3nc3cc([N+](=O)[O-])ccc23)cc1	-2	1	-4	78*	38	5.6µM*
CCC(=O)NC(c1ccccc1OC)c1ccc2cccnc2c1O (centres undefined)	20	nt	nt	nt	-6	nt
Cc1cc2c3c(c1)C(C)CC(C)(C)N3C(=O)C2=O (centres undefined)	-3	6	1	-2	4	nt
CC(C)Oc1ccccc1/C=N/NC(=O)c1ccccc1Cl	nt	-11	-11	7	1	nt
CCC1CCCCN1C(=S)NN=C(C)c1ccccn1 (centres undefined)	nt	8	45	37*	17	7.4µM*
CCOc1ccc(CCNC(=O)C2CCN(c3nnc(-n4cccc4)s3)CC2)cc1	-14	nt	12	4	nt	nt
c1ccc(N=Nc2ccc3cccccc2-3)cc1	1	3	-56	77*	41	1µM*
C[C@H](CO)N1C[C@H](C)[C@H](CN(C)Cc2ccc(Oc3ccccc3)cc2)Oc2ccc(NS(=O)(=O)c3ccccc3)cc2C1=O	10	-5	-23[16.7 µM]	4	nt	nt
Cc1ccn2c(Nc3ccc4c(c3)OCO4)c(-c3ccccn3)nc2c1	-1	nt	3	32*	27	9.3µM*
